Source: PubChem (several laboratories)
V-ATPase pHluor: alters yeast V-ATPase proton transport | response, % at 10 µM | S. cerevisiae, pHLuorin cytosolic pH fluorescence | AID 504577 | 350,000 tested, 0.37% active; in the data active = response mostly above about 7.3%, no sharp cut-off; inactive = mostly below about 5.4%; note: actives read high
Rtt109 Vps75: blocks Candida albicans Rtt109/Vps75 acetyltransferase activity. Q5AAJ8. purified Rtt109/Vps75, ThioGlo CoA-SH fluorescence, 4 h. inhibition, % at 34.9 µM. 330,000 tested, 0.16% active;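 active = inhibition of at least 50% in every replicate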
Target sequence (Q5AAJ8 whole entry, looked up): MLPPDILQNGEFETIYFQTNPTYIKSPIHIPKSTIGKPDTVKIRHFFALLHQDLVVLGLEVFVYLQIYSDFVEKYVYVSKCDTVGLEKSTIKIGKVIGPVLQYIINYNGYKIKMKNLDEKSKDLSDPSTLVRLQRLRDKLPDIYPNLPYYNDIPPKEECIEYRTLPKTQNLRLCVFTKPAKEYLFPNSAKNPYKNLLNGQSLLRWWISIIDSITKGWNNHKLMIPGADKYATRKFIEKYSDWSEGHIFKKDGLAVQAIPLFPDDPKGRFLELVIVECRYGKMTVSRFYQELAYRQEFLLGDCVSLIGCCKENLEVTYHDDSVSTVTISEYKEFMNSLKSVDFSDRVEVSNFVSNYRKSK
HDAC3 inh: blocks human histone deacetylase 3. recombinant HDAC3, fluorogenic peptide/trypsin coupled, fluorescence. inhibition, % at 8.3 µM. 320,000 tested, 0.15% active. AID 2718; in the data active = inhibition above about 26%, passing the limit was not always enough
MIN6 prolif: induces beta-cell replication in MIN6 cells. 330,000 tested, 0.29% active. MIN6 cells proliferation, ATPlite luminescence, 48 h; cells starved in 0.2% serum; 100% = growth in 10% serum. proliferation, % at 10 µM;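 active = compounds whose signal lies at least 3.5 SD above the mean of all wells on their plate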
DAGLB inhibitor: blocks human DAGLB lipase activity | Q8NCG7 | inhibition, % at 5.17 µM | 340,000 tested, 0.059% active | HEK293T DAGLB membrane lysate, EnzChek fluorogenic substrate; in the data active = inhibition above about 34%
V-ATPase pH SP: yeast V-ATPase proton transport regulation | shares compounds with V-ATPase pHluor | S. cerevisiae pHLuorin cytosolic pH | response, % at 10 µM | 980 tested, 2% active | AID 602197; in the data active = response above about 24%
Hits are given with their value; – = inactive; ? = inconclusive; · = no result shown. In the library only some 0.96% were active in any assay of this set; here they are far more common.

SMILES	V-ATPase pHluor	Rtt109 Vps75	HDAC3 inh	MIN6 prolif	DAGLB inhibitor	V-ATPase pH SP
O=C(CCCN1Cc2ccccc2C1)c1ccc(F)cc1	–	–	–	–	–	–
O=C(Oc1coc(CSc2nnc(NC(=O)c3cccs3)s2)cc1=O)c1ccccc1	9.3	–	–	–	–	–
Cc1ncc(CN2CCCC(C(=O)Nc3ccc(-c4ccco4)cc3)C2)cn1 (stereo not given)	–	–	–	–	–	·
Nc1nnc(SCCCC(=O)c2ccc(F)cc2)s1	–	–	–	–	–	–
Cc1ccc(C2CC(=O)C=C(NCC(C)C)C2)cc1 (stereo not given)	–	–	–	–	–	·
Cc1ccc(S(=O)(=O)N2CCN(C(=O)COC(=O)CCOc3ccccc3C)CC2)cc1	12	–	–	–	–	–
O=C(NCCCCNC(=O)c1ccc(F)cc1)c1ccc(F)cc1	–	–	–	–	–	–
CN1/C(=C\C(=O)c2ccccc2Cl)c2ccccc2CC1(C)C	–	–	–	–	–	·
CCC1Oc2ccccc2N(CC(=O)NCc2cccs2)C1=O (stereo not given)	12	–	–	–	–	–
Cc1ccc(-n2c3c(cc(C(=O)NCCCN4CCOCC4)c2=O)C(=O)CC(C)(C)C3)cc1	11	–	–	–	–	–
CSc1nc(-c2ccccc2)nn1C(=O)c1ccccc1	–	–	?	–	–	·
CCCCn1c(=O)c(C(=O)OCC)c(O)c2ccccc21	9.8	–	–	–	–	–
COc1ccccc1CNC(=O)C1CCN(c2ncnc3c2nc2n3CCCCC2)CC1	12	–	–	–	–	–
COc1cccc(N2C(=O)C3CCCN3C2c2cccs2)c1 (stereo not given)	–	·	–	–	–	·
Cc1nc2ccsc2c(=O)n1-c1ccc(Cl)cc1	–	–	–	–	–	–
O=C(NC(=S)Nc1cccc(S(=O)(=O)NC2=NCCC2)c1)c1cc(-c2ccco2)nc2ccccc12	13	–	–	–	–	–
O=C(Oc1ccc2c(c1)C(=O)c1ccccc1CO2)c1ccccc1	–	–	–	–	–	·
NC(N)=NN=C1c2ccccc2-c2ccccc21	201	–	–	–	–	–
O=C(CCCSc1nnc(SCCCC(=O)c2ccc(F)cc2)s1)c1ccc(F)cc1	–	·	–	–	–	–
CSc1nccc(N2CCN(c3ccc(F)cc3)CC2)n1	11.0	–	–	–	–	–
COCCN(Cc1ccccc1)C(=O)c1c(C)nn(-c2ccccc2)c1C	9.2	–	–	–	–	–
O=C(COC(=O)COc1ccc(Cl)cc1Br)NCc1cccs1	–	–	–	–	–	·
COCc1nc2sc(C)c(C)c2c(=O)[nH]1	12.2	–	–	–	–	–
O=C(Nc1ccn(Cc2c(F)c(F)cc(F)c2F)n1)c1cccc(Cn2cc([N+](=O)[O-])cn2)c1	19.2	–	–	–	–	–
O=C(CCN1C(=O)/C(=C\c2cccs2)SC1=S)Nc1ccccn1	6.2	–	–	–	–	–
SMILES	V-ATPase pHluor	Rtt109 Vps75	HDAC3 inh	MIN6 prolif	DAGLB inhibitor	V-ATPase pH SP
CC(=O)Oc1ccccc1N1C(=O)c2ccc(C(=O)O)cc2C1=O	–	–	–	–	–	·
O=C(O)CCCNC(=O)Nc1ccccc1	–	–	–	–	–	·
CC(=O)Nc1ccc(S(=O)(=O)NNC(=O)COc2ccc(Cl)cc2Cl)cc1	13	–	–	–	–	–
Cc1cccc(-n2c(O)c(C=Nc3ccccc3O)c3ccccc3c2=O)n1	–	–	–	–	–	·
CCOC(=O)c1cccc2c1-c1ccccc1/C2=N/O	–	–	–	–	–	·
CCCCN(CCCNC(=O)C1CCN(C(=O)c2cc3sccc3n2C)CC1)Cc1ccccc1	–	–	–	–	–	·
Cc1nn(-c2ccccc2)nc1C(N)=O	–	–	–	–	–	·
Cc1cc(C)cc(OCCCn2ccnc2)c1	9.0	–	–	–	–	–
Cc1cc(NC(=O)c2cc(-c3ccc(Br)cc3)on2)no1	10	–	–	–	–	–
CC(C)(C)C1CCC2(CC1)NC(CO)(CO)CO2 (stereo not given)	–	–	–	–	–	·
CN(C)S(=O)(=O)c1ccc(-n2cccc2)cc1	–	–	–	–	–	·
CN(C)CCC(=O)c1ccc(F)cc1	–	–	–	–	–	–
NNC(=O)c1ccc(COCC(F)(F)F)cc1	9.1	–	–	–	–	–
CCOC(=O)N=Nc1c2ccccc2c2nc3no[nH]c3nc12	22	–	·	–	·	118
COc1ccc(OC)c(N(CC(=O)N2CCN(Cc3ccccc3)CC2)S(C)(=O)=O)c1	–	–	–	–	–	·
COCCN1CCN(C(=O)C2CCC(=O)N(CCc3cccc(F)c3)C2)CC1 (stereo not given)	7.4	–	–	–	–	–
Cc1cccc(OCCCn2ccnc2)c1	–	–	–	–	–	·
N/C(Cc1ccc([N+](=O)[O-])cc1)=N\OC(=O)COc1cccc2ccccc12	–	–	–	–	–	·
ON=C1c2ccccc2-c2ccccc21	–	–	–	–	–	·
CC(=O)Nc1nc(N2C(=O)c3ccccc3C2=O)n(-c2ccccc2)n1	7.0	·	–	–	–	–
CCC1CCC2(CC1)NC(=O)N(CC(=O)NCc1ccccc1Cl)C2=O (stereo not given)	–	–	–	–	–	·
CCOc1ccccc1N1CCN(C(=O)c2cc3ccccc3cc2OC)CC1	–	–	·	–	–	·
Nc1nc2ccccc2[nH]1	–	–	–	–	–	·
COc1cc(Br)cc(C(c2c(C)n(C)n(-c3ccccc3)c2=O)c2c(C)n(C)n(-c3ccccc3)c2=O)c1O	–	·	–	–	·	·
Cc1[nH]c2ccccc2c(=O)c1CNCc1ccccc1	–	·	·	·	–	·
SMILES	V-ATPase pHluor	Rtt109 Vps75	HDAC3 inh	MIN6 prolif	DAGLB inhibitor	V-ATPase pH SP
C=CCNCCOc1c(C)cc(C)cc1Cl	7.7	–	–	–	–	–
O=C(CCCN1C(=O)/C(=C/c2cccs2)SC1=S)Nc1ccccn1	–	–	–	–	–	·
CC(C)c1ccc(NC(=O)/C(C#N)=C/c2ccncc2)cc1	13	–	–	–	–	–
O=C(NC1CCCCC1)c1c(O)nc2sccn2c1=O	12.5	–	–	–	–	28.1
CC1=NN(Cc2c(C)nn(Cc3ccccc3)c2C)C(C)(C)C1	–	–	–	–	–	·
Nc1cc2c(cc1N)-c1ccccc1C2	–	–	·	·	–	·
Cc1ccc(N2CCN(S(=O)(=O)N3CCCCC3)CC2)cc1C	11	–	–	–	–	–
Cc1ccc(C)c(OCCC(=O)OCC(=O)N2CCN(S(=O)(=O)c3ccc(Cl)cc3)CC2)c1	–	–	–	–	–	·
